# Bioassay records deposited in PubChem by National Center for Advancing Translational Sciences (NCATS).
# TRHR enhancer: allosterically enhances the human TRH receptor. P34981. TRHR cells, fluo-8 calcium fluorescence, EC20 TRH enhancement. enhancement, % at 2 µM. actives 0.66% (n = 360,000); in the data active = enhancement above about 30%; also: 0% is about no effect
# Target sequence (P34981 whole entry, looked up): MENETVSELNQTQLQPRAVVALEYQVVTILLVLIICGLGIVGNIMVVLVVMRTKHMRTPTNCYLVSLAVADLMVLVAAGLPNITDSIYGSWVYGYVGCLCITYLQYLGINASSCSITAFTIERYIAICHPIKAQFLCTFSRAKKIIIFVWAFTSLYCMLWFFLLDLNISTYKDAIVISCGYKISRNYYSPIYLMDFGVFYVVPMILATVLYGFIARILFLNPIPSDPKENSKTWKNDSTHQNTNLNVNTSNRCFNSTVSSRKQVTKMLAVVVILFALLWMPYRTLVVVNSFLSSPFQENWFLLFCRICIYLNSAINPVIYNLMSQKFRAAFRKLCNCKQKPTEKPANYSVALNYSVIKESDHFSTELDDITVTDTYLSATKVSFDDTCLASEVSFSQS
#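 TRHR-expressing cells loaded with fluo-8 calcium dye were read kinetically (ex 480/em 530) during compound addition, then stimulated with an EC20 of TRH (10 nM final). Enhancement of the Gq-mediated intracellular calcium response was scored.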
# USP1-UAF1 inh: inhibitors of human USP1/UAF1 deubiquitinase. O94782. recombinant USP1/UAF1, Ub-Rhodamine cleavage fluorescence. Potency, µM (titrated, usually from 57.1 µM), for inactives: at the highest dose activity change, negative = inhibition, most hits filed as inhibitors. actives 0.23% (n = 390,000); active = well fitted inhibition curve with a large enough effect; inconclusive = small, poorly fitted or top-dose-only effect; inactive = no such curve, though single readings can be large or run the other way; also: potency is read from the fitted curve at half-maximal effect; % is scaled to controls: 0 for no effect and ±100 for the full control effect; nearly all actives have a fitted effect of over 60% in size
#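 In this screen, compounds sit with the deubiquitinase complex (1nM) for 15 min at room temperature before Ub-Rho is added at 150nM final. Fluorescence rise is then followed for 6 reads every 60 seconds.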
# D1 antag: antagonists of human D1 dopamine receptor; actives 3.2% (n = 360,000); activity change, negative = inhibition, % at 10 µM; P21728; HEK293 TREx D1 cells, calcium flux, dopamine EC80; active compounds read low; in the data active = activity change below about -30%; also: % is scaled to controls: 0 for no effect and ±100 for the full control effect
#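 HEK293 T-REx cells expressing inducible, force-coupled D1 receptor; no-wash Ca dye, 30–90 min RT. Cmpd → 180 s read at 1 Hz → EC80 DA → 180 s read.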
# TRHR ag: activates the human TRH receptor | P34981 | TRHR cells, calcium flux fluo-8, FDSS agonist mode | activation, % at 2 µM | actives 0.18% (n = 360,000) | AID 493084; also: 0% is about no effect
#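 Steps: seed TRHR cells overnight; add fluo-8 no-wash Ca dye, RT 30 min–1.5 h; record 10 s baseline; pin-transfer compounds; monitor fluorescence 1 cycle/s for the agonist window. Calcium increases flag candidate agonists.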
# D1 PAM: potentiators of human D1 dopamine receptor | actives 0.036% (n = 360,000) | AID 504651 | P21728 | potentiation, % at 10 µM | HEK293 TREx D1 cells, calcium flux, dopamine EC20 potentiation; in the data active = potentiation above about 30%; also: 0% is about no effect
# D1 ag: human D1 receptor agonism; P21728; HEK293 T-REx D1 cells, calcium flux, agonist mode; activation, % at 2 µM; actives 1% (n = 360,000); also: 0% is about no effect
#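 Inducible HEK293 T-REx D1 cells, force-coupled to calcium signalling, were plated at 4000 cells/well with tetracycline and held overnight at 30 C. After no-wash calcium dye loading, compound-evoked calcium rise over 180 s flagged agonists.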
# The depositor's hits bear a star; ? = inconclusive; . = no result shown; ! = not confirmed by another sample. Hits are enriched below; roughly 4.4% of the tested compounds scored in any of these assays. Rule as the data show it, unless noted: active = activation above about 30%; inactive = the rest.
SMILES,TRHR enhancer,USP1-UAF1 inh,D1 antag,TRHR ag,D1 PAM,D1 ag
O=[N+]([O-])c1ccc(OC/C=C2\Oc3ccc([N+](=O)[O-])cc3C2N2CCOCC2)cc1 (configuration not stated),-6,-7%,-69*,0,-3,3
O=C(Nc1ccccn1)NC1CCS(=O)(=O)C1 (configuration not stated),-3,-4%,-34*,0,-3,1
COc1cccc(COC(=O)C2CCN(S(=O)(=O)c3ccc(F)cc3)CC2)c1OC,-16,?,-9,1,-6,31*
CN(C)C(CNC(=O)c1cc(S(=O)(=O)N(C)c2ccccc2)ccc1Cl)c1cccs1 (configuration not stated),-6,-6%,-44*,0,-8,12
COCCN(C(=O)CSCC(=O)Nc1ccc(C)cc1)c1c(N)n(CC(C)C)c(=O)[nH]c1=O,-3,-8%,-2,0,.,2
CCOc1ccccc1CN1CCN(Cc2[nH]c3ccccc3c2C)CC1CCO (configuration not stated),8,-3%,-8,0,-5,56*
CN(C)CCNC(=O)C(=O)Nc1ccc2c(c1)N(S(=O)(=O)c1cccs1)CCC2,1,-6%,-6,0,-1,56*
Fc1ccc(C(c2nnc(-c3ccccc3)o2)N2CCN(c3ccccc3)CC2)c(Cl)c1 (configuration not stated),2,-4%,1,0,-5,4
COc1ccc(-c2noc(-c3cc(C(C)C)[nH]n3)n2)cc1,5,-19%,9,2,3,0
CCCCc1nn2c(=O)cc(COC(=O)c3ccccc3NC(=O)C3CCCCC3)nc2s1,2,-3%,7,1,0,4
Cc1ccc(NC(=O)CNC(c2ccccc2)c2ccccc2)c(F)c1,1,-23%,5,1,-1,7
Fc1ccc(N2CCN(C3=Nc4cccc5cccc3c45)CC2)cc1,4,-17%,-44*,1,-8,3
CC(C)c1ccc(Nc2nc3ccc(C(=O)c4ccccc4)cc3n3cnnc23)cc1,5,-11%,-6,-1,1,0
O=C(NCc1ccccn1)c1cc(-c2ccncc2)nc2ccccc12,-5,-11%,1,0,3,1
NC(=O)c1c(NC(=O)c2ccccc2Cl)sc2c1CCC2,36*,-12%,5,0,-2,2
COc1cc(NCCCC(C)N)c2ncccc2c1 (configuration not stated),4,5µM*,4,-2,-6,3
N#Cc1ccc(CSc2nnc(-c3ccc(Br)cc3)o2)cc1,-3,-36%,0,0,0,0
CC(=O)N1CCCc2cc(S(=O)(=O)N3CCC(C(=O)NCc4ccc(N(C)C)cc4)CC3)ccc21,39*,-9%,15,0,-5,-1
CCOc1ccc2cc(-c3nnc(Nc4ccccc4F)s3)c(=O)oc2c1,23,-2%,6,2,3,6
Cc1ccc(S(=O)(=O)NCCSCc2ccccc2)cc1,3,-1%,-30*,-1,-2,4
CC(=O)c1cccc(Nc2nn(-c3ccc(OC(F)(F)F)cc3)nc2C(C)=O)c1,4,-18%,-5,3,1,6
Cc1cc(C=O)c(C)n1-c1ccc(N2CCCCC2)c([N+](=O)[O-])c1,7,-13%,-22,0,1,7
Cc1cc(C(=O)N/N=C/c2ccc(-c3cccc(Cl)c3)o2)n[nH]1,-2,-11%,19,0,0,66*
CCOC(=O)N1CCN(C(=O)CN(Cc2ccc(Cl)cc2)S(=O)(=O)c2ccccc2)CC1,-6,-10%,-39*,1,-1,3
CCOC(=O)C1=C(C)OC(N)=C(C#N)C1c1ccc(OC)c(C)c1OC (configuration not stated),-1,-17%,6,1,-7,5
SMILES,TRHR enhancer,USP1-UAF1 inh,D1 antag,TRHR ag,D1 PAM,D1 ag
CN(C)Cc1cc(CCNC(=O)c2ccc(Cl)cc2)ccc1O,6,-21%,-37*,-1,-10,4
COc1ccc(-c2noc(CN(C(C)C)S(=O)(=O)c3ccc(Br)cc3)n2)cc1,-6,-15%,-4,6,-2,5
O=C(COc1ccc([N+](=O)[O-])cc1)NC(=O)NC1CCS(=O)(=O)C1 (configuration not stated),6,-6%,-45*,0,-6,5
COc1cc(/C=C2\N=C(c3ccccc3)OC2=O)ccc1OC(C)=O,-4,-7%,-8,1,1,11
Cc1ccc(S(=O)(=O)N2CCN(C(=O)C3COc4ccccc4O3)CC2)cc1C (configuration not stated),27,-12%,-1,2,-1,8
Cc1nnsc1SC(C)C(=O)O (configuration not stated),-1,-5%,-50*,1,-6,5
O=C1[C@@H]2CSC(c3ccc(Cl)cc3)N2C(=O)N1c1ccccc1 (some centres not stated),-1,-7%,-5,3,0,7
Cc1cccc2c(=O)cc(CSc3ccccc3NC(=O)C(C)(C)C)[nH]c12,-5,-16%,1,0,4,2
Cc1ccc(-n2ncc(C(=O)Nc3ccc(Cl)cc3)c2C2CCNCC2)cc1C,7,-7%,-44*,2,3,2
O=S(=O)(c1ccc2c(c1)OCCO2)N1CCN(S(=O)(=O)c2ccccc2Cl)CC1,1,.,-12,0,-3,3
O=C(c1ccccc1Cl)n1nc(-c2cccnc2)nc1NCc1ccc(F)cc1,-5,-19%,-1,3,-4,9
O=C(CCCCCn1c(=O)[nH]c2ccccc2c1=O)NCCCN1CCN(c2ccccc2F)CC1,-2,1%,-91*,-1,-3,1
CCCCN(C)CCCNC(=O)c1cn(CC)c2ccc(S(=O)(=O)N3CCOCC3)cc2c1=O,-6,-7%,-32*,0,3,4
CCn1c(SCC(N)=O)nc2c1c(=O)n(C)c(=O)n2C,2,6%,-21,1,1,0
COc1cccc(-c2nnc(NC(=O)c3cccc(F)c3)o2)c1,33*,-30%,11,0,-5,2
